# CHX counter: counter-screen for Shiga toxin inhibitors: cycloheximide protein synthesis inhibition | cell reporter, cycloheximide protein synthesis inhibition counterscreen | max response, % | 12% of 300,000 active | AID 2314; in the data active = max response mostly above about 13%, no sharp cut-off; inactive = mostly below about 14%; also: read at 38.3 µM for the half of the compounds with a filed dose; 0% is about no effect
# Shiga toxin inh: Shiga toxin inhibition | Vero cells, Shiga toxin protein synthesis inhibition reporter | 9.2% of 290,000 active | inhibition, % at 38.7 µM; in the data active = inhibition mostly above about 28%, no sharp cut-off; inactive = mostly below about 43%; also: 0% is about no effect
# Pf growth 96h: P. falciparum growth inhibition at 96 hours; 6.9% of 320,000 active; P. falciparum luciferase reporter growth, 96 h; Potency, µM (top dose mostly 28.7 µM), without a hit: at the top dose activity change, negative = inhibition, hits mostly inhibitors; AID 504834; active = well fitted inhibition curve with a large enough effect; inconclusive = small, poorly fitted or top-dose-only effect, or another doubt; inactive = no such curve, though single readings can be large or run the other way; also: potency is read from the fitted curve at half-maximal effect; % is scaled to controls: 0 for no effect and ±100 for the full control effect
#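 Two parasite generations (96 h, 37 C, 5% CO2) of compound exposure in infected erythrocytes (0.05% parasitemia, 2% hematocrit). Luciferase-reporter P. falciparum; decreased luminescence indicates inhibited growth, aimed at apicoplast-acting delayed death.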
# SARS PLP yeast: inhibitors of SARS-CoV papain-like protease in yeast; Potency, µM (series often up to 32.9 µM), inactives show at the highest dose activity, positive = growth rescue, usual class: activators; AID 485353; 0.19% of 330,000 active; S. cerevisiae expressing SARS-CoV PLpro, growth rescue; also: potency is read from the fitted curve at half-maximal effect; 0% is about no effect; nearly all actives have a fitted effect of over 55% in size
# Pf growth 48h: P. falciparum growth inhibition at 48 hours (one generation). Potency, µM (highest dose often 28.7 µM), for inactives: at the highest dose activity change, negative = inhibition, most hits filed as inhibitors. 5.9% of 310,000 active. P. falciparum luciferase growth in erythrocytes, 48 h; active = well fitted inhibition curve with a large enough effect; inconclusive = small, poorly fitted or top-dose-only effect, or another doubt; inactive = no such curve, though single readings can be large or run the other way; also: potency is read from the fitted curve at half-maximal effect; % is scaled to controls: 0 for no effect and ±100 for the full control effect
#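 Here the parasites carry a stable luciferase gene and grow inside erythrocytes in Albumax-based RPMI medium with compound for one erythrocytic cycle. Activity is scored as loss of luminescent signal.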
# NS1 function inh: blocks influenza NS1 protein function; Potency, µM (titrated, usually from 46.1 µM), without a hit: top-dose activity, positive = more growth; 0.4% of 270,000 active; also: potency is read from the fitted curve at half-maximal effect; actives are rising curves; nearly all actives have a fitted effect of over 50% in size
#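 Read-out: OD600 growth recovery of NS1-expressing budding yeast. Cells grown overnight at 30C in -URA glucose medium, washed, resuspended and diluted 1:100 in 2% galactose assay medium, pH 6.0. Same strain lacking NS1 served as positive control.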
# Starred values were filed as active, the others as inactive; ? = inconclusive; . = no result given; ! = a repeat was not active; [ ] = another dose, or the depositor's remark. The list is not random: actives were taken first. Their share in the collection is about 21%. Unless noted, calls follow the shape of the full dose curve.
SMILES,CHX counter,Shiga toxin inh,Pf growth 96h,SARS PLP yeast,Pf growth 48h,NS1 function inh
O=C(Nc1cccc(C(=O)O)c1)/C(=C\c1ccc2c(c1)OCO2)NC(=O)c1ccc(Br)o1,16.4*,45.4*,-4.7%,0.3%,150.9%,.
FC(F)(F)c1ccc2c(c1)[nH]c(=S)n2C1CC1,-1.3,-21.9,73.6%,21.6%,-9.2%,.
COc1ccc(CCNC(=O)c2ccc(OCc3c(C)noc3C)cc2)cc1OC,.,.,?,-6.2%,9.28µM*,.
Cn1c(CSc2nc3ccccc3n2C)nc2ccccc21,19.1*,48.1,13.9%,-4.7%,28.3%,-38.0%
COCCn1c(Cc2ccccc2)nnc1SCC(=O)NC1CC1,0.5,2.5,-8.6%,-2.6%,30.5%,3.5%
O=C(c1ccco1)c1cn(Cc2ccccc2)c2ccccc12,38.3*,76.6*,0.0%,-23.6%,.,-113.5%
COCCCn1c(=S)[nH]c2c(sc3ccccc32)c1=O,28.9*,16.3,10.4µM*,1.5%,18.5%,.
S=C(NCc1ccco1)N1CCN(Cc2ccco2)CC1,-3.4,-16.2,69.8%,4.4%,4.0%,11.0%
CN(C)S(=O)(=O)c1cccc(NC(=O)c2ccc3nccnc3c2)c1,19.7*,44.1,-10.0%,-0.3%,23.1%,-1.6%
COC(=O)C1=C(c2ccc(F)cc2OCc2ccccc2)C[C@@H]2CC[C@H]1N2C(=O)NCc1ccccc1,.,.,4.15µM*,-0.7%,9.28µM*,.
CNc1c2c(nn1C)CCCC2,-5.0,16.6,6.01µM*!,0.0%,27.7%,2.3%
O=C(CSCc1cccc(Br)c1)N=Nc1c(O)[nH]c2ccccc12,1.3,-10.0,-21.5%,-17.7%,10.2%,-50.0%
CSc1ccccc1-c1nnc(-c2ccc(Cl)c(Cl)c2)o1,18.8,4.7,?,1.4%,36.9%,-3.3%
COCCCN(Cc1cccs1)S(=O)(=O)c1csc(C(N)=O)c1,-3.5,-11.4,?,-0.8%,19.2%,8.3%
Cc1ccc([N+](=O)[O-])cc1NC(=S)NC(=O)C(C)(C)C,14.0*,33.7,-4.2%,-8.8%,16.9%,-2.9%
COC(=O)c1cc(OC)c(OC)cc1NC(=O)c1oc2ccccc2c1C,.,.,.,.,.,-1.4%
COc1ccccc1Nc1nc(N)nc(CSc2ncccn2)n1,28.0*,95.9*,?,2.5%,60.1%,-1.3%
CC1CCC(NC(=O)CN2C(=O)COc3ccc(S(=O)(=O)N4CCCC4)cc32)CC1 (stereo not given),0.9,-12.5,67.6%,-1.8%,7.0%,-0.9%
Cc1ccc(-n2cccn2)c([C@@H]2C[C@H]3CN(C)C(=O)[C@]34CCCN24)c1,-1.1,-1.3,?,0.0%,?,0.9%
Cc1ccc(NC(=O)C(OC(=O)c2ccccc2Cl)c2ccccc2)cc1Cl (stereo not given),7.6,11.5,1.0%,7.2%,22.5%,7.9%
O=C(NN=C(Cc1ccccc1)Cc1ccccc1)c1ccccc1O,11.0,18.2,?,-1.0%,3.0%,.
CCOC(=O)c1oc2ccc(/C=N/O)c(Cl)c2c1C,28.7*,36.8,22.7%,-1.1%,77.0%,-0.4%
Cc1ccc(-c2csc(N(CC3CCCO3)C(=O)c3ccco3)n2)cc1 (stereo not given),22.7*,39.9*,?,-101.4%,?,-14.9%
Cc1cccc(CN2CCCC(C(=O)c3ccc(C(F)(F)F)cc3)C2)n1 (stereo not given),0.4,-4.3,11.7µM*,-0.6%,2.33µM*,-8.4%
Cc1sc2ncn(CC(=O)N3CCN(c4ccccn4)CC3)c(=O)c2c1S(=O)(=O)N1CCCCC1,-2.4,-12.2,8.7%,2.3%,-21.4%,-9.4%
SMILES,CHX counter,Shiga toxin inh,Pf growth 96h,SARS PLP yeast,Pf growth 48h,NS1 function inh
Cn1cc(S(=O)(=O)N2CCCC2)cc1C(=O)NCc1ccccc1,5.9,-2.9,-7.4%,-9.0%,19.3%,22.8%
COCCCn1cc(C(=O)c2ccccc2OCC(=O)Nc2cccc(F)c2)cc(C#N)c1=O,9.5,49.9,?,-2.1%,?,-5.4%
CSc1ccccc1-c1nnc(-c2ccc(Cl)cc2Cl)o1,24.1,30.2,140.7%,-15.3%,53.9%,-8.6%
CCN(CC)S(=O)(=O)c1ccc(NN)nc1,0.6,4.6,?,-1.9%,-8.5%,.
COc1ccccc1-c1cc(C(=O)N2CCN(S(=O)(=O)c3ccc(C)cc3)CC2)[nH]n1,-2.9,-10.1,14.7µM*,-2.0%,0.465µM*,17.9%
COc1cc(OC)cc(OCC(O)Cn2cnc(-c3ccccc3)c2)c1 (stereo not given),0.5,-8.0,0.8%,-1.6%,13.1µM*,-23.8%
O=C(Nc1ccc2c(c1)OCO2)Nc1ccc(Cl)cc1Cl,28.1*,63.6*,108.8%,1.2%,.,-2.3%
Cc1nn(CCOc2ccccc2)c(=O)n1-c1c(F)cccc1F,51.8*,32.5*,127.0%,-2.3%,106.9%,4.5%
CCOC(=O)c1cnc(SC)nc1Sc1ccccc1,0.2,85.2,.,7.4%,-3.9%,-19.9%
S=C(NCc1ccccc1)N1CCn2cccc2C1c1cccnc1 (stereo not given),-3.0,-19.4,4.65µM*,0.2%,4.65µM*,.
O=C([O-])c1cc(-c2ccccc2)cc(-c2ccccc2)[n+]1Cc1ccccc1,.,.,0.522µM*,-0.6%,0.522µM*,.
Cc1cccn2c(CN(C)CC3Cc4ccccc4O3)c(C(=O)N3CCCCC3)nc12 (stereo not given),-1.6,9.1,?,-0.8%,?,-0.4%
Clc1ccc(-c2cc(CN3CCOCC3)no2)cc1,54.4*,117.8*,180.7%,-0.7%,204.9%,3.7%
Cc1ncc(CO)c(/C=N/Nc2cccc(Cl)n2)c1O,20.9,24.7,44.8%,1.6%,?,5.0%
O=C(NCCc1ccc(C(F)(F)F)cc1)C1CCC(=O)N(CCc2cccc(F)c2)C1 (stereo not given),16.4*,11.2,13.5%,1.0%,7.5%,-4.0%
CCOC(=O)c1ccc(NC(=O)CCc2nc(-c3ccccc3)no2)cc1,-6.3,-11.5,13.1µM*,-7.7%,0.0%,-58.8%
C=CCN(c1ccccc1OC)S(=O)(=O)c1cccc(C(=O)OCC(=O)c2c[nH]c3ccccc23)c1,7.0,1.4,4.65µM*,11.9%,?,-26.6%
CC(=O)c1cccc(NC(=O)NC(C)C2CCCO2)c1 (stereo not given),2.7,-4.8,?,2.5%,4.7%,-2.4%
CCOc1ccccc1N1CCN(CC(=O)Nc2ccccc2C(=O)NC2CC2)CC1,.,.,?,-2.0%,9.28µM*,.
O=C(Nc1cccc2cccnc12)c1cccc([N+](=O)[O-])c1,35.2*,69.0*,22.1%,-0.4%,78.8%,-6.2%
COc1cccc(CN(C)C(=O)Cc2ccc(OC)c(S(=O)(=O)N3CCOCC3)c2)c1,.,.,4.6%,-2.0%,?,.
COc1ccc(-c2noc(CCC(=O)Nc3cccc(C)c3)n2)cc1,27.1*,100.1*,?,1.2%,19.6%,-69.4%
